mHTT-CaM PPI inh = disrupts binding of mutant huntingtin to calmodulin; P42858; AlphaScreen His-mHTT/GST-CaM binding, luminescence; inhibition, % at 15 µM; actives 3.6% (n = 190,000); AID 1671202;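 note: 0% = both proteins with DMSO and 100% = one protein alone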
Pf apPOL inh = Pf-apPOL DNA polymerase inhibition; inhibition, % at 10 µM; AID 1794808; actives 0.25% (n = 210,000); Recombinant Pf-apPOL, molecular beacon fluorescence, 1.5 h
Starred values were filed as active, the others as inactive; i = inactive; · = not tested or not shown. An excerpt weighted towards active compounds, which were near 3.6% of everything screened. Cut-off read from the data, not from the text of the source: active = inhibition above about 50%; inactive = the rest.

SMILES | mHTT-CaM PPI inh | Pf apPOL inh
COc1cccc(-n2c(/C=C/c3cccc([N+](=O)[O-])c3)nc3ccccc3c2=O)c1 | 26 | -1
O=C(NC1CC2CCN(C2)C1)c1c[nH]c2ccsc2c1=O (stereo unspecified) | · | 5
O=C(COc1ccc(Br)cc1Cl)N1CCN(Cc2ccc3c(c2)OCO3)CC1 | 34 | 2
COc1cc(C=C2Oc3cc(OC(=O)N(C)C)ccc3C2=O)cc(OC)c1OC | 1 | -10
CN(C)C(=O)Oc1ccc2c(=O)c(-c3nc4ccccc4s3)coc2c1 | -8 | -6
OC(CN(Cc1ccccc1)Cc1ccccc1)c1ccc2cc[nH]c2c1 (stereo unspecified) | 68* | 3
COc1ccc(CNC(=O)N2CCC3(C2)C(=O)Nc2ccc(OC)cc23)cc1 (stereo unspecified) | 8 | -3
O=C(COc1ccccc1)N1CCN(Cc2ccccc2[N+](=O)[O-])CC1 | 6 | 4
O=C(Cc1cccs1)N1CCCN(C2CCN(Cc3ccc(F)cc3)C2=O)CC1 (stereo unspecified) | 60* | 0
COCCCNC1CCN(C)CC1 | -4 | ·
CCN(C(=O)CN1C(=O)C(C)N=C(c2ccccc2)c2ccccc21)c1cccc(C)c1 (stereo unspecified) | 26 | -1
CCn1cc(C(=O)NCc2cccc(Br)c2)c2cccnc21 | 58* | -19
COc1ccc(C=C2C(=O)C3CCN2CC3)cc1 | · | -2
CCOc1ccccc1N1CCN(Cc2ccc(F)c(Br)c2)CC1 | 68* | -1
COc1cc2c(cc1OC)C(C(=O)Nc1cccc(Cl)c1)C1CCCCN1C2=O (stereo unspecified) | 40 | -1
Cc1ccc(C(=O)Nc2ccc(N/C(N)=N/[N+](=O)[O-])cc2)cc1 | i | 2
COC(=O)C1=COC(C)C2CN3CCC4(C(=O)Nc5c4ccc(OC)c5OC)C3CC12 (stereo unspecified) | · | -12
CNC(=O)Oc1cc([N+](=O)[O-])cc2cccnc12 | 100* | -9
CCC(=O)Nc1ccc(Cl)cc1C(=O)c1ccccc1 | 0 | -3
Cc1cccc(/C=C/c2nc3ccccc3c(=O)n2-c2cccc(O)c2)c1 | 25 | -12
CC1N=C(c2ccccc2)c2ccccc2N(CC(=O)Nc2ccc(F)cc2Cl)C1=O (stereo unspecified) | 5 | -19
COCCN1CCC(N2CCCN(C(=O)Cc3cccc(Cl)c3)CC2)C1=O (stereo unspecified) | 15 | 0
COc1cc(/C=C/[N+](=O)[O-])c(OC)cc1C | 25 | -4
NC(Cc1cc(O)c(O)cc1O)C(=O)O (stereo unspecified) | · | 81*
CC1(C)Cc2c(C#N)c(N3CCNCC3)nc(Cc3ccccc3)c2CO1 | 3 | 2
O=c1oc2ccccc2c2c1C(c1ccc(O)cc1)c1c(c3ccccc3oc1=O)O2 | 96* | 69*
CN1CCc2[nH]c(=S)c(C#N)c(-c3cccs3)c2C1 | 52* | ·
COc1ccc2c(c1)C1(CCN(S(=O)(=O)c3ccc(Br)cc3)C1)C(=O)N2 (stereo unspecified) | 6 | -1
